# Data taken from the supplement of paper PMC8728848.
# Shown is part of a subset that was picked to be rich in the strongest signals.
# B1: PX9937I-bfa-538-26-538 (Bacteroides fragilis) (protein)
# chain: DKLDLSPIDYYGSGSYWKTEAQATAYIDGIHKHLRDAAWQHTITFGELRGGRFITGASSDGMGVSNGDIILQNFDETHTGVSKFGDLFGRITNLNLFIARVTDATYLSDEMKNFYLGEVYGLRAFYYFDLYRIYGGVPLRLTADVVEGVIDPNKLYMARSTPKEVMTQIKSDLNKSMEYFGNMNDFDPYKRGKKVYWSKAATECLMGEVYLWTSKVTTGDDVANPADLTIAKTHLESVLNNYNLKMLDDFSQVFNAKNKANDEIIFAIRFLEGEATNSNGTFTYNVGTGSTKNRYQANGEVFGDALDIQNTGNQTYEYNKAVYQNFDDADTRKEATFIASYNKDGKTGELSLYGTHVRKNIGYVNAQGARVYCGDYIFYRLPWVYLTLAEIANMEGDNAAVAKYINLVRKRAYGNAWDETLYAYPETADFTTNELAILHEKDKEFIQEGQRWWDLRRMTLTKGGTPLVFCKEGSLLGDAPILNKSTEAHKLLWPIEKTMLNKDPALEQTPGYK
# How the values were obtained:
# Assay in all cases: glycan array binding signal (z-score within array); higher = stronger binding
# Details in all cases: glycan notation: IUPAC condensed, linker removed
# [1] = target: Gal(b1-4)GlcNAc(b1-3)Gal(b1-4)GlcNAc(b1-3)Gal(b1-4)GlcNAc(b1-3)Gal(b1-4)GlcNAc(b1-2)Man(a1-3)[Gal(b1-4)GlcNAc(b1-3)Gal(b1-4)GlcNAc(b1-3)Gal(b1-4)GlcNAc(b1-3)Gal(b1-4)GlcNAc(b1-2)Man(a1-6)]Man(b1-4)GlcNAc(b1-4)GlcNAc
# Summary of the method: (§1)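 The Consortium for Functional Glycomics database supplied 3228 glycan arrays, of which those lacking an available protein sequence were dropped. The binding signal, a within-array Z-score, was averaged across arrays of the same protein sequence and across linkers. Negative scores can be read as non-binding.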
# [2] = target: Gal(b1-4)GlcNAc(b1-3)Gal(b1-4)GlcNAc(b1-3)Gal(b1-4)GlcNAc(b1-3)Gal(b1-4)GlcNAc(b1-3)Gal(b1-4)GlcNAc(b1-2)Man(a1-3)[Gal(b1-4)GlcNAc(b1-3)Gal(b1-4)GlcNAc(b1-3)Gal(b1-4)GlcNAc(b1-3)Gal(b1-4)GlcNAc(b1-3)Gal(b1-4)GlcNAc(b1-2)Man(a1-6)]Man(b1-4)GlcNAc(b1-4)GlcNAc
# Summary of the method: as §1
# [3] = target: Gal(b1-4)GlcNAc(b1-3)Gal(b1-4)GlcNAc(b1-6)[Gal(b1-3)]GalNAc
# Summary of the method: as §1
# [4] = target: Gal(b1-4)GlcNAc(b1-6)[Gal(b1-3)]GalNAc
# Summary of the method: as §1
# Gal3S4S(b1-4)GlcNAc = target: Gal3S4S(b1-4)GlcNAc
# Summary of the method: as §1
# Gal6P(b1-4)GlcNAc = target: Gal6P(b1-4)GlcNAc
# Summary of the method: as §1
# GalNAc4S6S(b1-4)GlcNAc = target: GalNAc4S6S(b1-4)GlcNAc
# Summary of the method: as §1
# [5] = target: GlcNAc(b1-2)[GlcNAc(b1-4)]Man(a1-3)[GlcNAc(b1-4)][GlcNAc(b1-2)[GlcNAc(b1-6)]Man(a1-6)]Man(b1-4)GlcNAc(b1-4)[Fuc(a1-6)]GlcNAc
# Summary of the method: as §1
# [6] = target: GlcNAc(b1-3)Gal(b1-4)GlcNAc(b1-3)Gal(b1-4)GlcNAc(b1-3)Gal(b1-4)GlcNAc(b1-3)Gal(b1-4)GlcNAc(b1-2)[GlcNAc(b1-3)Gal(b1-4)GlcNAc(b1-3)Gal(b1-4)GlcNAc(b1-3)Gal(b1-4)GlcNAc(b1-3)Gal(b1-4)GlcNAc(b1-6)]Man(a1-6)[GlcNAc(b1-3)Gal(b1-4)GlcNAc(b1-3)Gal(b1-4)GlcNAc(b1-3)Gal(b1-4)GlcNAc(b1-3)Gal(b1-4)GlcNAc(b1-2)Man(a1-3)]Man(b1-4)GlcNAc(b1-4)[Fuc(a1-6)]GlcNAc
# Summary of the method: as §1
# [7] = target: GlcNAc(b1-3)Gal(b1-4)GlcNAc(b1-6)[GlcNAc(b1-3)]Gal(b1-4)GlcNAc
# Summary of the method: as §1
# [8] = target: GlcNAc(b1-4)Gal(b1-4)GlcNAc
# Summary of the method: as §1
# [9] = target: GlcNAc(b1-4)GlcNAc(b1-4)GlcNAc(b1-4)GlcNAc(b1-4)GlcNAc
# Summary of the method: as §1
# [10] = target: GlcNAc(b1-4)GlcNAc(b1-4)GlcNAc(b1-4)GlcNAc(b1-4)GlcNAc(b1-4)GlcNAc
# Summary of the method: as §1
# GlcNAc(b1-6)GalNAc = target: GlcNAc(b1-6)GalNAc
# Summary of the method: as §1
# [11] = target: Man(a1-2)Man(a1-2)Man(a1-3)Man
# Summary of the method: as §1
# Man(a1-3)[Man(a1-6)]Man = target: Man(a1-3)[Man(a1-6)]Man
# Summary of the method: as §1
# [12] = target: Neu5Ac(a2-3)Gal(b1-3)GalNAc(b1-3)Gal(a1-4)Gal(b1-4)Glc
# Summary of the method: as §1
# [13] = target: Neu5Ac(a2-3)Gal(b1-3)[Fuc(a1-4)]GlcNAc(b1-3)Gal(b1-3)[Fuc(a1-4)]GlcNAc
# Summary of the method: as §1
# Neu5Ac(a2-6)Gal(b1-4)Glc = target: Neu5Ac(a2-6)Gal(b1-4)Glc
# Summary of the method: as §1
# [14] = target: Neu5Ac(a2-6)Gal(b1-4)GlcNAc
# Summary of the method: as §1
# [15] = target: Neu5Ac(a2-6)Gal(b1-4)GlcNAc(b1-2)Man(a1-3)Man(b1-4)GlcNAc(b1-4)GlcNAc
# Summary of the method: as §1
# [16] = target: Neu5Ac(a2-6)Gal(b1-4)GlcNAc(b1-2)Man(a1-3)[GlcNAc(b1-2)Man(a1-6)]Man(b1-4)GlcNAc(b1-4)GlcNAc
# Summary of the method: as §1
# [17] = target: Neu5Ac(a2-6)Gal(b1-4)GlcNAc(b1-3)Gal(b1-4)GlcNAc(b1-3)[Neu5Ac(a2-6)Gal(b1-4)GlcNAc(b1-3)Gal(b1-4)GlcNAc(b1-6)]GalNAc
# Summary of the method: as §1
# Neu5Ac(b2-6)GalNAc = target: Neu5Ac(b2-6)GalNAc
# Summary of the method: as §1
# [18] = target: Neu5Gc(a2-6)Gal(b1-4)GlcNAc
# Summary of the method: as §1
binder,measurement,setting,value
B1,glycan array binding signal (z-score),[1],1.43
same,glycan array binding signal (z-score),[2],1.74
same,glycan array binding signal (z-score),[3],3.46
same,glycan array binding signal (z-score),[4],-0.735
same,glycan array binding signal (z-score),Gal3S4S(b1-4)GlcNAc,0.428
same,glycan array binding signal (z-score),Gal6P(b1-4)GlcNAc,-0.37
same,glycan array binding signal (z-score),GalNAc4S6S(b1-4)GlcNAc,-0.708
same,glycan array binding signal (z-score),[5],-0.615
same,glycan array binding signal (z-score),[6],0.041
same,glycan array binding signal (z-score),[7],-0.068
same,glycan array binding signal (z-score),[8],1.65
same,glycan array binding signal (z-score),[9],1.25
same,glycan array binding signal (z-score),[10],-0.198
same,glycan array binding signal (z-score),GlcNAc(b1-6)GalNAc,0.252
same,glycan array binding signal (z-score),[11],0.241
same,glycan array binding signal (z-score),Man(a1-3)[Man(a1-6)]Man,0.95
same,glycan array binding signal (z-score),[12],-1
same,glycan array binding signal (z-score),[13],-1.26
same,glycan array binding signal (z-score),Neu5Ac(a2-6)Gal(b1-4)Glc,-0.274
same,glycan array binding signal (z-score),[14],-0.419
same,glycan array binding signal (z-score),[15],3.63
same,glycan array binding signal (z-score),[16],-0.591
same,glycan array binding signal (z-score),[17],-0.643
same,glycan array binding signal (z-score),Neu5Ac(b2-6)GalNAc,-0.386
same,glycan array binding signal (z-score),[18],-0.339
